Assay results: PubChem BioAssay (NCI)
Compounds without any hit were thinned out: in the full panel of roughly 79,000, 15% have a hit. A number with no mark means an inactive call. Activity calls are given as the source filed them. Cut-off read from the data, not from the text of the source: active = growth inhibition above about 70%; inactive = the rest.

Test: NCI Yeast Anticancer Drug Screen. Data for the rad50 strain (AID 155);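 note: 0% = growth of vehicle-only cultures of the same strain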
Conditions: S. cerevisiae rad50 strain growth inhibition; at 5.0 µM (retest, dose inferred, filed as 0.5); active compounds read high
How it was run: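 Vehicle-treated cultures provide the reference for the growth inhibition reported for compound-exposed, repair-deficient yeast.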
For `CCOP(=O)(OCC)/C(C#N)=C/c1ccc(Oc2ccccc2)cc1`, the growth inhibition was -12%.
In the case of `CC(=O)Nc1ccc(S(=O)(=O)/N=C2\C=CC(=O)c3ccccc32)cc1`, the growth inhibition is reported as 2%.
With `CCCC#CCCOC(=O)c1cc([N+](=O)[O-])cc([N+](=O)[O-])c1` the growth inhibition was 3%.
For `COc1cccc2c1OC(c1ccc(Cl)cc1)C([N+](=O)[O-])=C2` (stereo not given), the growth inhibition was 94% (active).
Compound `c1ccc(-n2c3ccccc3c3ccccc32)cc1` has a growth inhibition of 4%.
`CCOC(=O)C(NC(C)=O)[CH](c1ccccc1)[Sn]([c]1ccccc1)([c]1ccccc1)[c]1ccccc1` (stereo not given) showed a growth inhibition of 3%.
For `C/C(CCn1[nH]c(=O)ccc1=O)=N\Nc1ccc([N+](=O)[O-])cc1[N+](=O)[O-]`, the growth inhibition was 44%.
In the case of `N#CC(O)C(Br)(Br)Br` (stereo not given), the growth inhibition is reported as -3%.
Work on `COc1ccc(N)c([N+](=O)[O-])c1` yielded a growth inhibition of -5%.
With `CC(C)O[C@H]1N(C2CC(N=[N+]=[N-])C(CO)O2)C(=O)NC(=O)[C@]1(C)Br` (stereo not given in full) the growth inhibition was 14%.
`COc1ccc(C(=O)C2C(=O)C(=O)OC2C2OC(=O)C(=O)C2C(=O)c2ccc(OC)cc2)cc1` (stereo not given) gave a growth inhibition of -1%.
For `O=[N+]([O-])c1c(Cl)c(Cl)c(O)c(Cl)c1Cl`, the growth inhibition was 55%.
`Cc1ccc(C)c(NC(=O)CCC(=O)CC(=O)c2ccncc2)c1` gave a growth inhibition of -4%.
`CC(C)CCCC(C)C1CCC2C3CC=C4CC(OC(=O)Nc5ccc(S(=O)(=O)c6ccc(F)cc6)cc5)CCC4(C)C3CCC12C` (stereo not given) gave a growth inhibition of 3%.
Work on `COc1ccc(/C=C(/NC(=O)c2ccccc2)C(=O)Nc2ccccc2)cc1OC` yielded a growth inhibition of -13%.
Work on `C=C(Br)CN(CC(=C)Br)C(C)=O` yielded a growth inhibition of 17%.
With `CCN(C(C)=O)c1ccc2c(c1)Cc1ccccc1-2` the growth inhibition was 3%.
`NN(c1ccccc1)c1cccc2ccccc12` showed a growth inhibition of 2%.
With `C#CCN1CCN(C(=S)N/N=C(\C)c2ccccn2)CC1` the growth inhibition was 22%.
With `CC(C)OC(=O)C1C=CCc2c(O)ccc(O)c21` (stereo not given) the growth inhibition was 8%.
For `CC(=O)C1C(=O)C=C(C)OC1=O` (stereo not given), the growth inhibition was 4%.
`CCOC(=O)c1[nH]n(-c2ccccc2)c(=O)c1/C=N/C(=S)N=Nc1c(O)[nH]c2ccccc12` showed a growth inhibition of -9%.
For `N#Cc1c(Cl)nnc(-c2ccccc2)c1-c1ccccc1`, the growth inhibition was 6%.
`CC(=O)Oc1c(O)c2ccccc2c2ccccc12` gave a growth inhibition of 6%.
`Cc1cccnc1NC(=S)Nc1ccccc1Cl` showed a growth inhibition of 2%.
Work on `CCOC(=O)/C(=C\c1cccc(OC)c1)C(C)=O` yielded a growth inhibition of -5%.
`c1ccc(C(c2ccccc2)c2ccc3ccccc3n2)cc1` gave a growth inhibition of -3%.
Work on `O=c1cc(CSc2ccc(Cl)cc2)occ1O` yielded a growth inhibition of 3%.
`COc1cc(NCCCCCNC2CCCCC2)c2ncccc2c1` showed a growth inhibition of 2%.
`CC(=O)OCc1ccc([N+](=O)[O-])o1` gave a growth inhibition of 2%.
Compound `O=C(O)Cc1cccc2cc3c(ccc4ccccc43)cc12` has a growth inhibition of 15%.
Work on `Cc1cccc(N2C(=O)c3ccccc3C2(c2ccccc2)N2CCCCC2)c1` (stereo not given) yielded a growth inhibition of -1%.
`O=C(/C=C/c1ccccc1)CCN1CCOCC1` gave a growth inhibition of 21%.
Work on `C=CCCCCCCCCC(=O)CCCCCCCCC=C` yielded a growth inhibition of 0%.
In the case of `Cc1ccc(O)c(C(C)c2ccccc2)c1` (stereo not given), the growth inhibition is reported as 6%.
With `COC(=O)c1nc(N)nc(C(=O)OC)c1C(=O)c1ccccc1` the growth inhibition was 0%.
For `Cc1ccc(S(=O)(=O)Oc2ccc(C(C)(C)C)cc2Cl)cc1`, the growth inhibition was -8%.
In the case of `CCCCCCCCCCCCCCC[N+]1(CC)CCCCC1`, the growth inhibition is reported as 99% (active).
`CC12CCC(=O)C=C1C=CC1C2CCC2(C)C1CCC21CCC(=O)O1` (stereo not given) gave a growth inhibition of 11%.
In the case of `CC(C)N(C(=O)C12C3C4C1C1C2C3C41I)C(C)C` (stereo not given), the growth inhibition is reported as 16%.

Same assay, conditions: S. cerevisiae rad50 strain growth inhibition; at 50.0 µM (retest, dose inferred, filed as 5.0); active compounds read high
For `CCOP(=O)(OCC)/C(C#N)=C/c1ccc(Oc2ccccc2)cc1`, the growth inhibition was 97% (active).
For `CC(=O)Nc1ccc(S(=O)(=O)/N=C2\C=CC(=O)c3ccccc32)cc1`, the growth inhibition was 27%.
With `CCCC#CCCOC(=O)c1cc([N+](=O)[O-])cc([N+](=O)[O-])c1` the growth inhibition was 97% (active).
With `COc1cccc2c1OC(c1ccc(Cl)cc1)C([N+](=O)[O-])=C2` (stereo not given) the growth inhibition was 96% (active).
Work on `c1ccc(-n2c3ccccc3c3ccccc32)cc1` yielded a growth inhibition of 11%.
For `CCOC(=O)C(NC(C)=O)[CH](c1ccccc1)[Sn]([c]1ccccc1)([c]1ccccc1)[c]1ccccc1` (stereo not given), the growth inhibition was 92% (active).
In the case of `C/C(CCn1[nH]c(=O)ccc1=O)=N\Nc1ccc([N+](=O)[O-])cc1[N+](=O)[O-]`, the growth inhibition is reported as 97% (active).
In the case of `N#CC(O)C(Br)(Br)Br` (stereo not given), the growth inhibition is reported as 61%.
Work on `COc1ccc(N)c([N+](=O)[O-])c1` yielded a growth inhibition of 13%.
In the case of `CC(C)O[C@H]1N(C2CC(N=[N+]=[N-])C(CO)O2)C(=O)NC(=O)[C@]1(C)Br` (stereo not given in full), the growth inhibition is reported as 48%.
In the case of `COc1ccc(C(=O)C2C(=O)C(=O)OC2C2OC(=O)C(=O)C2C(=O)c2ccc(OC)cc2)cc1` (stereo not given), the growth inhibition is reported as 2%.
With `O=[N+]([O-])c1c(Cl)c(Cl)c(O)c(Cl)c1Cl` the growth inhibition was 80% (active).
For `Cc1ccc(C)c(NC(=O)CCC(=O)CC(=O)c2ccncc2)c1`, the growth inhibition was 12%.
`CC(C)CCCC(C)C1CCC2C3CC=C4CC(OC(=O)Nc5ccc(S(=O)(=O)c6ccc(F)cc6)cc5)CCC4(C)C3CCC12C` (stereo not given) gave a growth inhibition of 2%.
Work on `COc1ccc(/C=C(/NC(=O)c2ccccc2)C(=O)Nc2ccccc2)cc1OC` yielded a growth inhibition of -6%.
Work on `C=C(Br)CN(CC(=C)Br)C(C)=O` yielded a growth inhibition of 21%.
For `CCN(C(C)=O)c1ccc2c(c1)Cc1ccccc1-2`, the growth inhibition was 96% (active).
For `NN(c1ccccc1)c1cccc2ccccc12`, the growth inhibition was 96% (active).
In the case of `C#CCN1CCN(C(=S)N/N=C(\C)c2ccccn2)CC1`, the growth inhibition is reported as 99% (active).
With `CC(C)OC(=O)C1C=CCc2c(O)ccc(O)c21` (stereo not given) the growth inhibition was 25%.
For `CC(=O)C1C(=O)C=C(C)OC1=O` (stereo not given), the growth inhibition was 21%.
`CCOC(=O)c1[nH]n(-c2ccccc2)c(=O)c1/C=N/C(=S)N=Nc1c(O)[nH]c2ccccc12` gave a growth inhibition of -9%.
For `N#Cc1c(Cl)nnc(-c2ccccc2)c1-c1ccccc1`, the growth inhibition was 81% (active).
With `CC(=O)Oc1c(O)c2ccccc2c2ccccc12` the growth inhibition was 93% (active).
With `Cc1cccnc1NC(=S)Nc1ccccc1Cl` the growth inhibition was 99% (active).
For `CCOC(=O)/C(=C\c1cccc(OC)c1)C(C)=O`, the growth inhibition was 90% (active).
For `c1ccc(C(c2ccccc2)c2ccc3ccccc3n2)cc1`, the growth inhibition was 91% (active).
For `O=c1cc(CSc2ccc(Cl)cc2)occ1O`, the growth inhibition was 32%.
With `COc1cc(NCCCCCNC2CCCCC2)c2ncccc2c1` the growth inhibition was 64%.
For `CC(=O)OCc1ccc([N+](=O)[O-])o1`, the growth inhibition was 78% (active).
Work on `O=C(O)Cc1cccc2cc3c(ccc4ccccc43)cc12` yielded a growth inhibition of 34%.
For `Cc1cccc(N2C(=O)c3ccccc3C2(c2ccccc2)N2CCCCC2)c1` (stereo not given), the growth inhibition was -5%.
With `O=C(/C=C/c1ccccc1)CCN1CCOCC1` the growth inhibition was 99% (active).
Work on `C=CCCCCCCCCC(=O)CCCCCCCCC=C` yielded a growth inhibition of 2%.
With `Cc1ccc(O)c(C(C)c2ccccc2)c1` (stereo not given) the growth inhibition was 97% (active).
`COC(=O)c1nc(N)nc(C(=O)OC)c1C(=O)c1ccccc1` gave a growth inhibition of 21%.
Compound `Cc1ccc(S(=O)(=O)Oc2ccc(C(C)(C)C)cc2Cl)cc1` has a growth inhibition of -11%.
For `CCCCCCCCCCCCCCC[N+]1(CC)CCCCC1`, the growth inhibition was 99% (active).
With `CC12CCC(=O)C=C1C=CC1C2CCC2(C)C1CCC21CCC(=O)O1` (stereo not given) the growth inhibition was 99% (active).
`CC(C)N(C(=O)C12C3C4C1C1C2C3C41I)C(C)C` (stereo not given) showed a growth inhibition of -6%.
